Data: ChEMBL document CHEMBL1961873, “Compounds: GSK PKIS; Assays: Nanosyn kinase panel” (2012)

How the values were obtained:
[1] = target: MAP/microtubule affinity-regulating kinase 3 (Homo sapiens) (UniProt P27448); conditions: at 1 µM;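 note: reported values are averaged percent inhibition of MARK3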
[2] = target: T1, MAP/microtubule affinity-regulating kinase 4 (Homo sapiens) (UniProt Q96L34); conditions: at 0.1 µM
T1 sequence (whole entry): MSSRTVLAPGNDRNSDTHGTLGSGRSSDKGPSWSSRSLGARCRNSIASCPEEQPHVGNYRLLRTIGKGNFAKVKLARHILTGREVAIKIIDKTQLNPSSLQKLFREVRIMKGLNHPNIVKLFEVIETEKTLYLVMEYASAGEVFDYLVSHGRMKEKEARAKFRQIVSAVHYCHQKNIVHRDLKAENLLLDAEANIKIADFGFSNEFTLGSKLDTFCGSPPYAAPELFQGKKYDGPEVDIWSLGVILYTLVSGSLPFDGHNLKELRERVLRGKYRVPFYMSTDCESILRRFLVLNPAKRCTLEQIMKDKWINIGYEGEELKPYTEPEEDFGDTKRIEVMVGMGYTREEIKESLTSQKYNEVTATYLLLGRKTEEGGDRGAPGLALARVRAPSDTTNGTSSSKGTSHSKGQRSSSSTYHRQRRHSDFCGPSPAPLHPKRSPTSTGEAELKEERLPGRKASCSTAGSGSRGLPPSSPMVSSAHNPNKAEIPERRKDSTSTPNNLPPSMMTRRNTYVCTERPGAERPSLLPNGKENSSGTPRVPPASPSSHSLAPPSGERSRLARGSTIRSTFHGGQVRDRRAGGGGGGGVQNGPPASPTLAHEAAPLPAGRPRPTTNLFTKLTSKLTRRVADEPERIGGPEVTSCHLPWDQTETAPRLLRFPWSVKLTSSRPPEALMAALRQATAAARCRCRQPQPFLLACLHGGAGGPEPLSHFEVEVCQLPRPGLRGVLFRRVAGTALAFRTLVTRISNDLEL

[3] = target: T1, MAP/microtubule affinity-regulating kinase 4 (Homo sapiens); conditions: at 1 µM
[4] = target: Maternal embryonic leucine zipper kinase (Homo sapiens) (UniProt Q14680); conditions: at 0.1 µM
[5] = target: Maternal embryonic leucine zipper kinase (Homo sapiens) (UniProt Q14680); conditions: at 1 µM
[6] = target: MAP kinase-interacting serine/threonine-protein kinase 1 (Homo sapiens) (UniProt Q9BUB5); conditions: at 0.1 µM
[7] = target: MAP kinase-interacting serine/threonine-protein kinase 1 (Homo sapiens) (UniProt Q9BUB5); conditions: at 1 µM
[8] = target: MAP kinase-interacting serine/threonine-protein kinase 2 (Homo sapiens) (UniProt Q9HBH9); conditions: at 0.1 µM
[9] = target: MAP kinase-interacting serine/threonine-protein kinase 2 (Homo sapiens) (UniProt Q9HBH9); conditions: at 1 µM
[10] = target: Serine/threonine-protein kinase MARK2 (Homo sapiens) (UniProt Q7KZI7); conditions: at 0.1 µM
[11] = target: Serine/threonine-protein kinase MARK2 (Homo sapiens) (UniProt Q7KZI7); conditions: at 1 µM
[12] = target: PAS domain-containing serine/threonine-protein kinase (Homo sapiens) (UniProt Q96RG2); conditions: at 0.1 µM
[13] = target: PAS domain-containing serine/threonine-protein kinase (Homo sapiens) (UniProt Q96RG2); conditions: at 1 µM
[14] = target: Phosphorylase b kinase gamma catalytic chain, skeletal muscle/heart isoform (Homo sapiens) (UniProt Q16816); conditions: at 0.1 µM
[15] = target: Phosphorylase b kinase gamma catalytic chain, skeletal muscle/heart isoform (Homo sapiens) (UniProt Q16816); conditions: at 1 µM
[16] = target: T2, Phosphorylase b kinase gamma catalytic chain, liver/testis isoform (Homo sapiens) (UniProt P15735); conditions: at 0.1 µM
T2 sequence (whole entry): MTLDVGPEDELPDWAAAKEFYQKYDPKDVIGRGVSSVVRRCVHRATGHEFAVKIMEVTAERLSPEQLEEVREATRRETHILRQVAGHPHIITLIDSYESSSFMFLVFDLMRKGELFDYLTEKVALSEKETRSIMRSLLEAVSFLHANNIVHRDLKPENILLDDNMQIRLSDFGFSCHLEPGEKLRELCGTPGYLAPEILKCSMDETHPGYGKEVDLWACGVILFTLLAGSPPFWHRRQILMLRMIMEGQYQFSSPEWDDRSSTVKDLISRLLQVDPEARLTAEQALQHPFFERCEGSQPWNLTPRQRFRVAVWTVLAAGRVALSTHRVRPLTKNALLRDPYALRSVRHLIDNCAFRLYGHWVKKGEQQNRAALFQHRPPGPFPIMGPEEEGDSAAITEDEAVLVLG

[17] = target: T2, Phosphorylase b kinase gamma catalytic chain, liver/testis isoform (Homo sapiens); conditions: at 1 µM
[18] = target: Serine/threonine-protein kinase pim-1 (Homo sapiens) (UniProt P11309); conditions: at 0.1 µM
[19] = target: Serine/threonine-protein kinase pim-1 (Homo sapiens) (UniProt P11309); conditions: at 1 µM
[20] = target: Serine/threonine-protein kinase pim-2 (Homo sapiens) (UniProt Q9P1W9); conditions: at 0.1 µM;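 note: reported value is the mean percent inhibition of PIM2, measured in the GSK PKIS kinase inhibitor set screen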
Sequence of Serine/threonine-protein kinase pim-2 (Homo sapiens) (Q9P1W9 whole entry, looked up): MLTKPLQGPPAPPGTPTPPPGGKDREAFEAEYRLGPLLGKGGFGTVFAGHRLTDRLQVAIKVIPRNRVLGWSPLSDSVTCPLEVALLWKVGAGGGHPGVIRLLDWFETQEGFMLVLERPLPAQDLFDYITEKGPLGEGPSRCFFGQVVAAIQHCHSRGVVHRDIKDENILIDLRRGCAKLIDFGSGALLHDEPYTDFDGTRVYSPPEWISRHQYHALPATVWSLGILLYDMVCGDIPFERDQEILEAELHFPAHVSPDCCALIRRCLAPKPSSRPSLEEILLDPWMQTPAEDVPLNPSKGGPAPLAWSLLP

Sequence of MAP kinase-interacting serine/threonine-protein kinase 2 (Homo sapiens) (Q9HBH9 whole entry, looked up): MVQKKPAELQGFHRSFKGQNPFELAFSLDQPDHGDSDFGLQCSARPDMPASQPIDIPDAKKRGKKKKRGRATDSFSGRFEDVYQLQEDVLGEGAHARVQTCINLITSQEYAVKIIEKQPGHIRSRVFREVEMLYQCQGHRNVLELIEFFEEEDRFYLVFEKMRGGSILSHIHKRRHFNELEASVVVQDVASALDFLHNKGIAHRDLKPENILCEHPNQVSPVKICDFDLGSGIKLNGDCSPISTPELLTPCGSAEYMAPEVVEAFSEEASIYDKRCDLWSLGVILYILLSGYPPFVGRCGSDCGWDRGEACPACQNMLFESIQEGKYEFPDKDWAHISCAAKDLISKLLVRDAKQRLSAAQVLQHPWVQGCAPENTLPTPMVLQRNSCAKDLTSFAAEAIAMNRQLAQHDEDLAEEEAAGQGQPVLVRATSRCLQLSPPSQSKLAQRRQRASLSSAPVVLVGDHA
Sequence of Serine/threonine-protein kinase pim-1 (Homo sapiens) (P11309 whole entry, looked up): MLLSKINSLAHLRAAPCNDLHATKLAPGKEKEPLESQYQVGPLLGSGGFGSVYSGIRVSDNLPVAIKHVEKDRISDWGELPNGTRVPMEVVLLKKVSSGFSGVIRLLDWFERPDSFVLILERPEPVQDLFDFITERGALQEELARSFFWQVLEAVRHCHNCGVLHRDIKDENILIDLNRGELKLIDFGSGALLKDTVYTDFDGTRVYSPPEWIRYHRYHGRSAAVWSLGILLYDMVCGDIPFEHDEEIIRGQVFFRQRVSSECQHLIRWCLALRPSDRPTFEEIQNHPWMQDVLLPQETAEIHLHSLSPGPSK
Sequence of Maternal embryonic leucine zipper kinase (Homo sapiens) (Q14680 whole entry, looked up): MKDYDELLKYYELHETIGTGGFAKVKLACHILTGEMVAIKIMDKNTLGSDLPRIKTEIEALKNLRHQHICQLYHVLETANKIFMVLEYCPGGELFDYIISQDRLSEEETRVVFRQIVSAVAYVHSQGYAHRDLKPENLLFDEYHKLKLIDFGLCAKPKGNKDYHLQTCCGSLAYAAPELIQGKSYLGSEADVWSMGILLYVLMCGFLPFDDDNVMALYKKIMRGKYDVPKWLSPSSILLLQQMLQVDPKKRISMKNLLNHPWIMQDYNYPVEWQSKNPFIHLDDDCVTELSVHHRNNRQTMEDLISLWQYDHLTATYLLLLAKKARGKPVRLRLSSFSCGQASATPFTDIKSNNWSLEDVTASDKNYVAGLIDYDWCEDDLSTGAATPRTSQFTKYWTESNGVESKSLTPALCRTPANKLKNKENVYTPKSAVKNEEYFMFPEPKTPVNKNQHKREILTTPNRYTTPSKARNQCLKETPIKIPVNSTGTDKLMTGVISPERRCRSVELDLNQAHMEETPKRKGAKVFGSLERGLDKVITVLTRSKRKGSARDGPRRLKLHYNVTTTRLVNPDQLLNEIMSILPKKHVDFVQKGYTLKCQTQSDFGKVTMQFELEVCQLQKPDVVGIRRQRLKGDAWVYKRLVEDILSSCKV
Sequence of MAP/microtubule affinity-regulating kinase 3 (Homo sapiens) (P27448 whole entry, looked up): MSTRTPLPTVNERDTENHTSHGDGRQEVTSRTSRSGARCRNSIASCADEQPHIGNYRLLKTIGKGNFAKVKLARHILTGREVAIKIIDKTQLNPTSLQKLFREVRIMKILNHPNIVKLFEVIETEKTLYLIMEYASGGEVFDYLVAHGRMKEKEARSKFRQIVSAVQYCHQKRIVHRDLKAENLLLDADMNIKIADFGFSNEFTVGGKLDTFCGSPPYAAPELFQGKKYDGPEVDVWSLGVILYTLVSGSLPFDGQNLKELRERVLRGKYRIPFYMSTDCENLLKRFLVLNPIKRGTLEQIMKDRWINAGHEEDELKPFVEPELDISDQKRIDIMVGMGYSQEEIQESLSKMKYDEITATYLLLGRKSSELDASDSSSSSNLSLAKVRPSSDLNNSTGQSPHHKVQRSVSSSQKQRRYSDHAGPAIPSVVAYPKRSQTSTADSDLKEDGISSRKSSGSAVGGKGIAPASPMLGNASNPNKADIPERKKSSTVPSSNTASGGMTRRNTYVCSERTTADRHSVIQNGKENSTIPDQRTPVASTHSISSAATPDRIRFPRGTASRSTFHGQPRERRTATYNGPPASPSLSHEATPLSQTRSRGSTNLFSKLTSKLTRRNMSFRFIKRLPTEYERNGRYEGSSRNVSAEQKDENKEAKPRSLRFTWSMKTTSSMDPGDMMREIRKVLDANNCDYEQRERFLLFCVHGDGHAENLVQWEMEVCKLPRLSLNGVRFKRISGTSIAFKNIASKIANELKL
Sequence of Serine/threonine-protein kinase MARK2 (Homo sapiens) (Q7KZI7 whole entry, the tested form may be a part): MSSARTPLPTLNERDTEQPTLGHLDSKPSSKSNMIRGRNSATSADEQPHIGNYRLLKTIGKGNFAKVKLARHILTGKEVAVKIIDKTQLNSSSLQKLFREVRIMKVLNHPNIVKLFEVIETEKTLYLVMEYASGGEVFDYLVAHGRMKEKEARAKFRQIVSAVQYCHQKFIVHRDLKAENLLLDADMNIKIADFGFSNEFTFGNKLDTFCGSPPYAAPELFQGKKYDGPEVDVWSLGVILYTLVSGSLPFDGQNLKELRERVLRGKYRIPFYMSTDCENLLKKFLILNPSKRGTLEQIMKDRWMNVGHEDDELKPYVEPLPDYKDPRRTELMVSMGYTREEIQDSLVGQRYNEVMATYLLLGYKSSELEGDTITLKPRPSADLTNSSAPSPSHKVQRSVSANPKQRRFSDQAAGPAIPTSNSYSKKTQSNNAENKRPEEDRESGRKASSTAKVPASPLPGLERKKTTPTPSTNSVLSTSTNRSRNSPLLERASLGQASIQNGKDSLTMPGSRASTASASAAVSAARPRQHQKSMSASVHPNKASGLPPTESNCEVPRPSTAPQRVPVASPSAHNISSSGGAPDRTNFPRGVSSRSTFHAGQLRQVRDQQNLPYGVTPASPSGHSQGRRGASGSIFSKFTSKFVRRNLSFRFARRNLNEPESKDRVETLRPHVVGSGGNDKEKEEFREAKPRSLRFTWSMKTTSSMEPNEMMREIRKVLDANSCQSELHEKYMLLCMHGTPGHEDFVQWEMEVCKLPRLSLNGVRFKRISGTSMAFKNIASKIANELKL
Sequence of PAS domain-containing serine/threonine-protein kinase (Homo sapiens) (Q96RG2 whole entry, the tested form may be a part, canonical isoform): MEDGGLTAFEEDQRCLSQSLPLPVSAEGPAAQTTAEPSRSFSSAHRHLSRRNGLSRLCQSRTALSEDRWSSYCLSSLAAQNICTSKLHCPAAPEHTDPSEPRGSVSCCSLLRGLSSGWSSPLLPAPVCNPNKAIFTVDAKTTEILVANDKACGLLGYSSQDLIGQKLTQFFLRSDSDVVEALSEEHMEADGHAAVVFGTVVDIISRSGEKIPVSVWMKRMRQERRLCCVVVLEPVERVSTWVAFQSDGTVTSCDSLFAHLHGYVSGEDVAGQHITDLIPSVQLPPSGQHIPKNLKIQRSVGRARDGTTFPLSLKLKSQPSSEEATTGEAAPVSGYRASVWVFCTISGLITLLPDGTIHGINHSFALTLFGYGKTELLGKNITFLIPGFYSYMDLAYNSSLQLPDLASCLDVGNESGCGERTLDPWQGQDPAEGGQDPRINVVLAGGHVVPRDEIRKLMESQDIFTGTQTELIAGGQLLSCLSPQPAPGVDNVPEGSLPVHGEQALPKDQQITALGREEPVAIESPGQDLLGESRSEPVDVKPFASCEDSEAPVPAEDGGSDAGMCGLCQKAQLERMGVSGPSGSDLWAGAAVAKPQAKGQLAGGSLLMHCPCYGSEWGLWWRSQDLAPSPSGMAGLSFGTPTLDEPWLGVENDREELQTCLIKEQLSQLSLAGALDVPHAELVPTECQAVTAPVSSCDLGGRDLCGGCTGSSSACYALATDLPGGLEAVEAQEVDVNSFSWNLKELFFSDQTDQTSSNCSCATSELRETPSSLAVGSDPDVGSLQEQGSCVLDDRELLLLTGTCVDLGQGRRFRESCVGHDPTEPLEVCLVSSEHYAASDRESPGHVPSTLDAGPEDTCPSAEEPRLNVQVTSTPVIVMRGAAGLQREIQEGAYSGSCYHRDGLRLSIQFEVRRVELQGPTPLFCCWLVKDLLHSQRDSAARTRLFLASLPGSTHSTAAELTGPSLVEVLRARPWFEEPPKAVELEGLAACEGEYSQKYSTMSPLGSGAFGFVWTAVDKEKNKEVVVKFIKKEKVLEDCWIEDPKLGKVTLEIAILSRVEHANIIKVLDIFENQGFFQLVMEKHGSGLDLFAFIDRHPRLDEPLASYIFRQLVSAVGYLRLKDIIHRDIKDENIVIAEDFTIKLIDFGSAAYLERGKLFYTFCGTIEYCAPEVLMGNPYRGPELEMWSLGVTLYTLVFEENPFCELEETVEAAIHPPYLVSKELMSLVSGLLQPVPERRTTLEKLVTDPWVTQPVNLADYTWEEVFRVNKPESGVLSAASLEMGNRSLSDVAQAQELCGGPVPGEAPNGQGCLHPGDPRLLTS
Sequence of Phosphorylase b kinase gamma catalytic chain, skeletal muscle/heart isoform (Homo sapiens) (Q16816 whole entry, looked up, canonical isoform): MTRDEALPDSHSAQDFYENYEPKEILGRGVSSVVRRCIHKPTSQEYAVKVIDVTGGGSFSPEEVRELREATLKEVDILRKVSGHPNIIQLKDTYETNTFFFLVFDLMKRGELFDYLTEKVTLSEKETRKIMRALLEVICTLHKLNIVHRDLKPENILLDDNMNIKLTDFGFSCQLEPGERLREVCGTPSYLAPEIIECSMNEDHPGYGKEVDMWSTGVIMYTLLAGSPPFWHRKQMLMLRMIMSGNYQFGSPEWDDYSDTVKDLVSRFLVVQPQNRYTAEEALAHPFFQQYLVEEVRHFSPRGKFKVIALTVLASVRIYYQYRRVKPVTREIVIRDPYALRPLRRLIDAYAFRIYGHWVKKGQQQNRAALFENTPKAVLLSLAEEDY

SMILES	inhibition [1]	inhibition [2]	inhibition [3]	inhibition [4]	inhibition [5]	inhibition [6]	inhibition [7]	inhibition [8]	inhibition [9]	inhibition [10]	inhibition [11]	inhibition [12]	inhibition [13]	inhibition [14]	inhibition [15]	inhibition [16]	inhibition [17]	inhibition [18]	inhibition [19]	inhibition [20]
Cn1cc(C=C2C(=O)Nc3cccnc32)c2ccccc21	7.16%	1.67%	6.49%	4.43%	23.5%	3.06%	15.5%	1.53%	15.3%	1.17%	5.73%	-0.07%	-2.27%	4.46%	20.8%	2.23%	2.8%	1.3%	10.4%	0.38%
CC1=C(C(=O)Nc2ccc3[nH]ncc3c2)C(c2ccc(Cl)c(Cl)c2)CC(=O)N1 (stereo not given)	9.26%	-0.78%	3.04%	-0.28%	5.33%	2.25%	5.99%	0.25%	1.48%	-0.78%	3.36%	-0.49%	-1.74%	1.04%	2.45%	2.86%	-0.26%	-0.12%	0.22%	0.05%
COC(=O)Nc1nc2cc(Oc3ccc(NC(=O)Nc4cccc(C(=O)O)c4)cc3)ccc2[nH]1	3.98%	-0.3%	1.97%	-0.21%	0.37%	-0.48%	8.3%	0.28%	3.85%	-2.31%	0.87%	0.9%	1.66%	-0.77%	11.2%	1.36%	4.11%	-0.3%	0.62%	-4.42%
CCn1c(-c2nonc2N)nc2c(C#CC(C)(C)O)nc(OC[C@@H](N)c3ccccc3)cc21	28.1%	1.28%	16.9%	0.84%	27.5%	-0.06%	4.44%	0.08%	3.19%	1.17%	13.6%	0.65%	16%	0.84%	4.71%	-2.07%	-2.54%	1.15%	3.59%	0.23%
Nc1nc(-c2ccc3c(c2)C(=Cc2cc(Br)c(O)c(Br)c2)C(=O)N3)cs1	-2.49%	0.78%	1.73%	0.07%	5.36%	-1.04%	7.91%	0.49%	10.6%	0%	0.67%	-0.9%	-1.85%	3.78%	5.21%	-3.21%	-2.57%	3.74%	25.6%	10.8%
Cc1nn(C)c2cc(N(C)c3ccnc(Nc4cccc(S(N)(=O)=O)c4)n3)ccc12	-2.37%	1.36%	0.82%	4.84%	5%	1.93%	6.83%	2.38%	7.27%	-0.09%	1.25%	-0.56%	-0.33%	3.53%	8.04%	2.44%	2.5%	1.18%	0.82%	0.22%
COc1cc2ncn(-c3cc(OCc4ccccc4Cl)c(C(N)=O)s3)c2cc1OC	9.99%	1.66%	9.04%	2.05%	8.87%	0.61%	7.42%	1.58%	7.9%	0.69%	6.01%	-0.4%	-0.88%	3.72%	5.84%	-0.8%	1.21%	0.77%	2.71%	1.11%
CC1=C(C(=O)Nc2ccc3[nH]ncc3c2)C(c2ccc3ccccc3c2)CC(=O)N1 (stereo not given)	4.13%	0.19%	1.73%	3.7%	6.22%	3.03%	5.77%	1.21%	3.81%	-0.71%	0.34%	-0.4%	-1.53%	2.21%	1.29%	2.37%	1.22%	0.24%	-0.93%	0.51%
CCc1cccc(NC(=O)Nc2ccc(Oc3ccc4nc(NC(=O)OC)[nH]c4c3)cc2)c1	3.47%	-0.22%	-1.15%	-0.95%	2.29%	5.71%	15.8%	4.24%	12.2%	2.55%	-0.89%	1.41%	1.44%	-0.84%	2.94%	3.07%	3.57%	1.27%	0.49%	-0.87%
COc1cc2ncn(-c3cc(OCc4ccccc4C(F)(F)F)c(C(N)=O)s3)c2cc1OC	21.5%	5.05%	18.4%	5.92%	10.3%	2.99%	7.06%	2.21%	7.89%	2.29%	12.2%	-0.15%	0.3%	6.17%	8.75%	5.36%	6.56%	-0.79%	2.8%	-3.6%
CS(=O)(=O)Nc1ccc(N/C=C2\C(=O)Nc3ccccc32)cc1	16.1%	3.29%	18.9%	-1.64%	20.9%	-0.49%	-0.33%	0.01%	5.59%	2.67%	15.6%	0.59%	0.59%	4.32%	31.5%	-3.81%	5.2%	0.18%	0.04%	-0.01%
CN1CCC(C(=O)Nc2n[nH]c3nnc(-c4ccccc4)cc23)CC1	4.62%	2.21%	3.02%	3.21%	5.92%	6.32%	13.6%	2.9%	8.1%	1.18%	0.72%	0.17%	0.71%	5.33%	11.3%	6.18%	9.48%	1.63%	3.41%	0.6%
CCN1CCC(CC(=O)Nc2n[nH]c3nc(-c4cccs4)c(Br)cc23)CC1	-0.75%	0.08%	0.81%	-1.63%	0.98%	42%	76.6%	2.95%	28.2%	0.07%	0.15%	-0.58%	-1.17%	2.37%	5.36%	-4.86%	-3.7%	0.1%	3.88%	0.19%
